The record followed here is PubChem BioAssay AID504428 (National Center for Advancing Translational Sciences (NCATS), 2011).

Some of the results follow. Entries that show only a call come without a potency. Activity calls are given as the source filed them.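 How the source made its calls: active means compounds that inhibited Clk3 enough in the ten-dose series to give a half-maximal potency; inactive means the rest.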

The target in the assay is Dual specificity protein kinase CLK3 (Homo sapiens) (UniProt P49761). Nature of the assay: Kinase Inhibition Study on Inhibitors of CDC-like Kinase 3 (Reaction Biology data). To be noted: recombinant CLK3 kinase assay, 10 uM ATP. The text has this: NIH Molecular Libraries Probe Production Centers Network [MLPCN] NIH Chemical Genomics Center [NCGC] MLPCN Grant: 1R03MH084827-01 Assay Submitter (PI): Tom Misteli NCGC Assay Overview: Alternative splicing of pre-mRNAs plays a major role in the regulation of eukaryotic gene expression. Alternative splicing is now thought to be one of the primary reasons for the complexity of higher organisms leading to an average of three protein isoforms per gene. Aberrant splicing can lead to a number of diseases and is known to play a role in rare genetic diseases such as progeria syndrome. Hutchinson-Gilford Progeria Syndrome (HGPS) is a pediatric premature aging disease caused by a spontaneous mutation in the lamin A/C (LMNA) gene due to a single point mutation in the lamin A gene effecting 1 in 4 million people. To identify both specific splicing modulators of the lamin A gene as well as general splicing modulators, a cell-based HTS assay was developed using a minigene reporter system (AIDs, 1459 & 1487). […] This AID summarizes the characterization of lead compounds in Clk3.
Dual specificity protein kinase CLK3 (Homo sapiens), sequence (P49761 whole entry, looked up, canonical isoform): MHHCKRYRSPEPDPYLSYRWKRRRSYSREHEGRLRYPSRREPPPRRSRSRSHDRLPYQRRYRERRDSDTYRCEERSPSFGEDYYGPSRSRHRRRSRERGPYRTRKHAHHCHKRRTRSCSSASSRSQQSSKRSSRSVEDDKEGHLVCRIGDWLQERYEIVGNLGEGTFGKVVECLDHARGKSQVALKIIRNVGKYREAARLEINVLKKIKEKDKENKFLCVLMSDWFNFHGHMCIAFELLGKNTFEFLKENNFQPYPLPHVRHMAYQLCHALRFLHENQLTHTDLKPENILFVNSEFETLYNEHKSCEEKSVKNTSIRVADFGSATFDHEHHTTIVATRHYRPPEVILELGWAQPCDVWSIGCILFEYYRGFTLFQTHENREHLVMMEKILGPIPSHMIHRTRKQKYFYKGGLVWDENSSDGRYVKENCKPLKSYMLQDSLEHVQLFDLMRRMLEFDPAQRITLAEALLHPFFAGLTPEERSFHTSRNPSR
All kinase reactions were performed using 10 uM ATP in the assay. 100% activity was taken from kinase reactions with DMSO alone (the vehicle used for compound stock solutions).
Consider `CC(Nc1ncnc2ccc(-c3ccc4c(c3)OCO4)cc12)c1ccco1` (centres undefined), for which the Potency was 15 µM (active).
As for `c1nc(N2CCOCC2)c2cc(-c3ccc4c(c3)OCO4)ccc2n1`, the result was inactive.
For the compound `c1coc(CCNc2ncnc3ccc(-c4ccc5c(c4)OCO5)cc23)c1`, the Potency was 2.02 µM (active).
`CN(Cc1cncn1C)c1ncnc2ccc(-c3ccc4c(c3)OCO4)cc12`: the outcome was inactive.
